# In all, about 140,000 sequences were measured (“enrichment ratio after two sorts for PhoP signalling”: median about 0, highest 2% from about 11 on). Only a selection was taken, and the highest values are over-represented in it overall.
# B1: PhoQ; a variant is named by its letters at X, in order, P23837 (parent)
# chain: MKKLLRLFFPLSLRVRFLLATAAVVLVLSLAYGMVALIGYSVSFDKTTFRLLRGESNLFYTLAKWENNKLHVELPENIDKQSPTMTLIYDENGQLLWAQRDVPWLMKMIQPDWLKSNGFHEIEADVNDTSLLLSGDHSIQQQLQEVREDDDDAEMTHSVAVNVYPATSRMPKLTIVVVDTIPVELKSSYMVWSWFIYVLSANLLLVIPLLWVAAWWSLRPIEALAKEVRELEEHNRELLNPATTRELTSLVRNLNRLLKSERERYDKYRTTLTDLTHSLKTPLXXLQXXLRSLRSEKMSVSDAEPVMLEQISRISQQIGYYLHRASMRGGTLLSRELHPVAPLLDNLTSALNKVYQRKGVNISLDISPEISFVGEQNDFVEVMGNVLDNACKYCLEFVEISARQTDEHLYIVVEDDGPGIPLSKREVIFDRGQRVDTLRPGQGVGLAVAREITEQYEGKIVAGESMLGGARMEVIFGRQHSAPKDE
# Variants of: B1
# Assay: enrichment ratio after two sorts for PhoP signalling (ratio (wild type AVST 3.29)); higher = more functional
# Details: with PhoP (E. coli)
row,Variant,enrichment ratio
1,NIYL,≤ 0.25
2,TEGM,4.56
3,KSWS,≤ 0.25
4,TEWA,38.4
5,TEYL,13
6,TEWM,73.1
7,YTYL,≤ 0.25
8,QHAH,≤ 0.25
9,DNQP,≤ 0.25
10,LKHW,≤ 0.25
11,NWHW,≤ 0.25
12,WFMI,≤ 0.25
13,IWYG,≤ 0.25
14,WQRD,≤ 0.25
15,HEYK,≤ 0.25
16,RHGY,≤ 0.25
17,TEAM,16.4
18,TEWL,21.7
19,TEWD,13
20,MEWL,≤ 0.25
21,MEAM,9.82
22,KSWD,≤ 0.25
23,TEGL,13.2
24,TEEL,≤ 0.25
25,TERL,≤ 0.25
26,NEAM,≤ 0.25

row,Variant,enrichment ratio
1,KSWL,≤ 0.25
2,QEWD,4.99
3,SQYM,≤ 0.25
4,VRMI,≤ 0.25
5,QHIN,≤ 0.25
6,SFID,≤ 0.25
7,DARD,≤ 0.25
8,RDIV,≤ 0.25
9,QEWF,≤ 0.25
10,TEWF,22
11,NYWF,≤ 0.25
12,RLCT,≤ 0.25
13,NKEG,≤ 0.25
14,NQVI,≤ 0.25
15,AQVK,≤ 0.25
16,AQVA,14.1
17,VHVI,≤ 0.25
18,AQHE,≤ 0.25
19,AQVE,34.1
20,WIVI,≤ 0.25
21,ICVI,≤ 0.25
22,AQVI,18.1
23,AQRA,≤ 0.25
24,ADVE,≤ 0.25
25,AIVI,13
26,DEDS,≤ 0.25

row,Variant,enrichment ratio
1,DGNR,≤ 0.25
2,DLTS,≤ 0.25
3,PPKY,≤ 0.25
4,ICPL,≤ 0.25
5,KKGI,≤ 0.25
6,DIWR,≤ 0.25
7,HNLR,≤ 0.25
8,AMVI,16.3
9,VLVI,≤ 0.25
10,NMVI,≤ 0.25
11,AKVE,≤ 0.25
12,AQVC,9.47
13,AIVE,12.3
14,AQWG,≤ 0.25
15,AQVS,14
16,KQVS,≤ 0.25
17,EQVS,≤ 0.25
18,AQVG,12
19,RIVE,≤ 0.25
20,DFYH,≤ 0.25
21,PRHA,≤ 0.25
22,KVWY,≤ 0.25
23,KKYK,≤ 0.25
24,ETML,≤ 0.25
25,SGLV,17.9
26,RGLV,≤ 0.25

row,Variant,enrichment ratio
1,TGLV,12.3
2,CFLV,≤ 0.25
3,VRLV,≤ 0.25
4,AGLV,12.7
5,VHLV,≤ 0.25
6,NGLV,6.65
7,SGHK,≤ 0.25
8,VGLV,12.3
9,APLV,≤ 0.25
10,LWQD,≤ 0.25
11,FDMF,≤ 0.25
12,VNQQ,≤ 0.25
13,YCCF,≤ 0.25
14,NGGQ,≤ 0.25
15,MMPC,≤ 0.25
16,LNWD,≤ 0.25
17,VQIE,≤ 0.25
18,QIPP,≤ 0.25
19,NILV,0.722
20,MGLW,≤ 0.25
21,MGLV,15.2
22,GGLV,13.7
23,GYLV,≤ 0.25
24,MGLA,2.09
25,YFRP,≤ 0.25
26,IDDH,≤ 0.25

row,Variant,enrichment ratio
1,FGMW,≤ 0.25
2,FGMV,16.7
3,FGGG,≤ 0.25
4,FGGQ,3.04
5,FGMI,11.8
6,FGMQ,21.1
7,FGMG,0.824
8,FGMD,≤ 0.25
9,FGMS,0.618
10,YKMH,≤ 0.25
11,HWMV,≤ 0.25
12,RAPQ,≤ 0.25
13,ATVM,6.8
14,STPC,≤ 0.25
15,MGVK,≤ 0.25
16,MGVV,15.6
17,MGVA,≤ 0.25
18,MGHV,2.03
19,MGGS,17.9
20,TGYF,1.56
21,MGWI,1.07
22,MGYV,13.4
23,MGYF,12.2
24,TGVV,0.277
25,MGWV,6.77
26,RGYF,≤ 0.25

row,Variant,enrichment ratio
1,MMRA,≤ 0.25
2,DQCN,≤ 0.25
3,MMLA,≤ 0.25
4,ASGS,3.2
5,MGGQ,2.83
6,MGKI,≤ 0.25
7,MGDI,≤ 0.25
8,MGDS,≤ 0.25
9,MGKH,≤ 0.25
10,MTYQ,2.5
11,MGCI,5.38
12,MGGD,≤ 0.25
13,MGGH,20.1
14,MGCV,14
15,MGYQ,14
16,MGGA,24.1
17,SGGC,10.9
18,HITM,≤ 0.25
19,PRMN,≤ 0.25
20,EYFG,≤ 0.25
21,DTNW,≤ 0.25
22,LCAW,≤ 0.25
23,IYCG,≤ 0.25

# Reference: a collection of fitness landscapes (doi:10.1126/science.1257360)
